Screens from PubChem BioAssay.
The list is not random: actives were taken first. Their share in the collection is about 2.9%.
KKLEB cytotox = CF airway cell cytotoxicity counter-screen; KKLEB CF airway cells viability, ATPlite luminescence, overnight; hits give low values; cells stimulated with P. aeruginosa culture filtrate; activity change (cytotoxicity), % at 5 µM; 0.36% of 360,000 active;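 active = corrected activity change at or below -50% at 5 µM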
TRPM1 prom inh = MITF TRPM1 promoter inhibition in SK-MEL-5 cells | SK-MEL-5 TRPM1 promoter luciferase, 24 h | inhibition, % at 12.5 µM | 0.83% of 330,000 active | AID 488899;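 active = mean inhibition across replicates of 60% or more, whatever share of single replicates reaches that level; inconclusive = some that reach 60%, reason not given; inactive = mean inhibition across replicates below 60%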
Peg3 prom inh = Peg3 promoter activity inhibition; HeLa PEG-Prom luciferase reporter, luminescence, overnight; inhibition, % at 20 µM; 1.7% of 360,000 active; AID 588405;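 active = inhibition of at least 50% at 20 µM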
EBV LMP1 NFkB = Epstein-Barr LMP1 NF-kappaB reporter inhibition; LMP1-induced NF-kappaB luciferase reporter cells, luminescence; inhibition, % at 12.5 µM; 0.69% of 350,000 active; in the data active = inhibition above about 41%; inconclusive = no clear call, values can overlap the other calls;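 note: 0% = neutral control wells and 100% = reference inhibitor control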
Shn3 3UTR inh = Schnurri-3 reporter inhibition in Clone20 osteoblasts. Clone20 osteoblast Shn3 3'UTR firefly luciferase, 24 h. inhibition, % at 12.5 µM. 0.52% of 360,000 active;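 active = mean inhibition of at least 75% with every replicate also reaching 75%; inconclusive = mean inhibition at least 75% but some replicate below; inactive = mean inhibition below 75%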;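 note: 0% = median of neutral control wells and 100% = pilot-screen positive control compound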
CF NFkB inh = blocks PAF-induced NF-kB reporter in cystic fibrosis cells. KKLEB NF-kB-GFP reporter, GFP fluorescence overnight. inhibition, % at 5 µM. 0.86% of 360,000 active;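 active = at least 50% inhibition at 5 µM, scaled per plate between neutral and stimulator controls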;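 note: PAF is a Pseudomonas aeruginosa culture filtrate used as stimulus; plate controls were PAF-stimulated DMSO wells for no effect and unstimulated DMSO wells for full effect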
* hit, by the source's call; ? = inconclusive; / = not tested or not shown; ! = not confirmed by another sample.

SMILES | KKLEB cytotox | TRPM1 prom inh | Peg3 prom inh | EBV LMP1 NFkB | Shn3 3UTR inh | CF NFkB inh
CN(C)CC(C)(C)CNS(=O)(=O)c1ccc(OC(F)(F)F)cc1 | 0 | 1 | 8 | 47* | 35 | 9
CC1CCN(Cc2c(C(=O)N/N=C/c3ccccc3O)nnn2-c2nonc2N)CC1 | 1 | 30 | 66* | 32 | 80 | 4
CC(C)(C)c1ccc(C(=O)N2CCCCCC2=O)cc1 | -4 | 81* | 35 | 39 | / | 6
CCOc1ccc2nc(S(=O)(=O)NC(=O)C3(C)CCN3C(=O)c3cc(C)n(C)n3)sc2c1 (stereo not drawn) | -9 | / | -9 | / | -16 | 1
Cc1ccc(CNC(=O)c2cc(-c3ccccc3C)nn2CC2CC(c3cccnc3)=NO2)cc1 (stereo not drawn) | -10 | -15 | 14 | -8 | 92* | 14
O=C(O)c1ccc(Nc2nc(-c3ccc([N+](=O)[O-])cc3)nc3ccccc23)cc1 | 6 | 8 | 16 | 0 | 26 | 0
COc1cc(C(=O)N2CCCCC2c2cc(C(=O)Nc3ccccc3)no2)cc(OC)c1C (stereo not drawn) | 3 | / | 8 | / | 1 | -4
CC(C)[C@@H]1CC[C@@H](C)C[C@H]1OC(=O)C[n+]1cc(-c2ccc(Cl)cc2)n2c1CCCCC2 | -44 | 79* | 50 | 30 | 79 | 48
COC(=O)Cn1c2ccc(OC)cc2c2nc3ccccc3nc21 | -2 | 8 | 23 | -4 | 5 | -1
CN1CCN(c2ccccc2NC(=O)c2ccc(-c3ccc(Cl)c(Cl)c3)o2)CC1 | -10 | 2 | 42 | -7 | 2 | 20
CN(C)C(=O)C#Cc1ccccc1 | -7 | -3 | 7 | -9 | 3 | -3
O=C(Nc1cccc(S(=O)(=O)NCc2ccco2)c1)c1cc(-c2ccccc2)nc2ccccc12 | 2 | 28 | 62* | 13 | 32 | -20
COC(=O)C1=C(C)N(Cc2ccccc2)C(=NCC(C)C)N[C@H]1c1cccc(C(F)(F)F)c1 | -3 | 96* | 103* | -4 | 7 | 24
COc1cc(-c2cc(NC=O)c3ncc(-c4ccc(C(C)=O)cc4)n3c2)cc(OC)c1OC | -18 | / | 57* | / | 19 | 16
CC(C)N1CCc2c(sc(NC(=O)c3cc(-c4cccs4)nc4ccccc34)c2C(N)=O)C1 | -18 | 3 | 78* | -3 | 15 | -59
CCn1c(SCC(=O)Nc2cccc(NC(C)=O)c2)nc2c([nH]c3ccccc32)c1=O | -52* | 26 | 30 | -6 | 7 | 61*
CCCCCOc1ccc(CSC(=N)N)cc1[N+](=O)[O-] | 10 | -5 | 107* | -109 | -46 | -4
Cc1ccc(S(=O)(=O)N2C[C@@H]3CCCC[C@@H]3[C@@H](C)[C@H]2c2cn(Cc3ccccc3)c3ncccc23)cc1 | 11 | 46 | 16 | 26 | 89* | 27
COc1ccccc1CNc1nc(NC(C)C)nc2cc(-c3ccccc3)sc12 | 4 | / | 75* | / | 19 | 13
COc1ccc(C2c3ccc(O)cc3Oc3ncn(Cc4ccco4)c(=N)c32)cc1 (stereo not drawn) | -11 | 7 | 7 | -6 | -2 | 18
CCOC(=O)C1=C(C)OC(=Cc2ccccc2)C1=O | 2 | / | -4 | 1 | -1 | -4
Cc1ccc(C)c(OCCC(=O)OCC(=O)Nc2cc(S(=O)(=O)N3CCOCC3)ccc2C)c1 | 8 | -3 | 18 | -8 | -8 | 14
NC(c1ccccc1)c1csc(Nc2ccc(C(F)(F)F)cn2)n1 (stereo not drawn) | -2 | / | -8 | / | 15 | 13
COc1ccc2nc(C)cc(N/N=C/c3ccc(F)cc3)c2c1 | -77* | 86* | 103* | -7 | 54 | 28
Oc1ccc(C[C@@H]2CNCCN2CCCCC2CCCCC2)cc1 | 5 | -12 | 94* | 1 | 9 | -1
SMILES | KKLEB cytotox | TRPM1 prom inh | Peg3 prom inh | EBV LMP1 NFkB | Shn3 3UTR inh | CF NFkB inh
CC1=C(SCc2ccccc2)C(=O)c2ccccc2C1=O | -44 | 70* | 85* | -1 | 78 | 89*
COc1cc(OC)c(OC)cc1/C=C(\C#N)C(=O)NCc1cccs1 | 4 | 6 | 2 | 20 | 17 | -16
CCOC(=O)Cc1csc(/N=C/c2c(O)n(-c3ccc(C)c(C)c3)c(=O)c3ccccc23)n1 | -36 | 66* | 2 | 1 | 71 | 33
O=C1CCC[C@@H]2C[C@@]3(C[C@@H]4CCN1[C@H]24)Nc1cc(Cl)c(Cl)cc1NC3=NCc1ccccc1 | -10 | -3 | -29 | -16 | -19 | 1
OC(CNCCC1C=Nc2ccccc21)Cn1c2ccc(Cl)cc2c2cc(Cl)ccc21 (stereo not drawn) | -30 | 91* | 102* | -54 | 93* | 31
Cc1noc(C)c1-c1ccc(C(=O)NCCN2CCOCC2)c2occc12 | 6 | / | -11 | / | -5 | -46
O=C(/C=C/c1ccccc1)CC(O)(c1ccccc1)C(F)(F)F (stereo not drawn) | -58* | 31 | 105* | -6 | -14 | 53*
Cc1c(C(=O)NCc2ccccc2C(F)(F)F)sc(=O)n1Cc1ccc(Cl)c(Cl)c1 | 1 | / | 31 | / | -8 | 11
COc1ccc2[nH]c(C)c(CCNC(=S)Nc3cccc(C)c3)c2c1 | -12 | -5 | -7 | -5 | 6 | 19
CCOc1ccc(Cl)cc1-c1cc(C(=O)Nc2ccc(Br)cc2)[nH]n1 | -14 | / | -5 | / | -3 | -14
Cc1ccc(-c2csc3ncnc(SCC(=O)O)c23)cc1 | -8 | 4 | 7 | 1 | -4 | 10
CCC(C)C(CO)NCCCn1cnc2c(OC)ncnc21 (stereo not drawn) | -5 | / | -5 | 0 | 15 | -3
CC(/C=C(\NC(=O)c1ccccc1)C(=O)N=Nc1c(O)[nH]c2ccc(C)cc12)=C\c1ccccc1 | -14 | 11 | 53* | 12 | 19 | 53*
OCc1ccccc1-c1nc(NCC2CC2)nc2ccsc12 | 0 | / | 20 | / | -6 | 0
C(=C\c1nc(N2CCCC2)c2ccccc2n1)/c1ccccc1 | -5 | 2 | 103* | -4 | -1 | -87
C=CCn1c(SCc2ccc(C(=O)Nc3nccs3)cc2)nnc1-c1ccc(C)c(Cl)c1 | -5 | 19 | 52* | 6 | 75 | 23
CCOC(=O)c1nc(NCc2ccccc2F)c2ccccc2n1 | -6 | -2 | 17 | 77* | 20 | 4
Cc1cc(N2CCN(C)CC2)ccc1NC(=O)c1cccc(S(=O)(=O)N2CCc3ccccc3C2)c1 | 15 | 38 | 109* | 7 | 56 | -5
C[C@H]1CN([C@@H](C)CO)C(=O)c2cc(C#CC3(O)CCCC3)cnc2O[C@H]1CN(C)C(=O)C1CC1 | -8 | / | 11 | 23 | -8 | 12
COc1ccc(CN([C@H](CO)CC(C)C)S(=O)(=O)N(Cc2ccccc2)[C@H](CO)CC(C)C)cc1 | -17 | 1 | 83* | 3 | 26 | 28
CSCCC(NC(=O)COc1ccccc1)C(=O)NCC(C)(C)N1CCOCC1 (stereo not drawn) | 4 | / | -3 | -8 | 3 | 1
C/C(=N\NC(=O)c1cc2ccccc2cc1O)c1ccccn1 | -33 | 74* | 10 | ? | 97* | 22
CC(NC(=O)c1ccc(Cl)c(S(=O)(=O)NC2CC2)c1)c1ccco1 (stereo not drawn) | 8 | / | 2 | -1 | 4 | -7
C=CC(=O)Nc1cccc(Oc2ccnc3[nH]ccc23)c1 | -10 | 2 | -11 | 3 | -16 | 42
OC1C(O)C(O)C(O)C(O)C1O (stereo not drawn) | 2 | 9 | -2 | 91*! | 4 | -8
